Laboratory results taken from the supplement of paper PMC4466140.

Assays:
Assay in all cases: SPOT peptide array binding signal intensity (averaged, normalized) (arbitrary units (background-subtracted, floor 0; scale differs between SH3 domains)); higher = stronger binding of the SH3 domain to the peptide
[1] = target: AgAbp1
In short: (§1)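 To measure binding, SH3 domains from four yeast species were fused to GST, expressed in E. coli BL21(DE3) and purified on glutathione Sepharose. Each domain was incubated at 10 μg/ml overnight at 4°C on cellulose membranes with synthetic 15-mer peptides whose cysteines were replaced by serines. Anti-GST antibody, an HRP anti-mouse secondary and luminol were used for detection, and images were quantified with Genespotter. Reported binding signal is normalized, background-subtracted spot intensity averaged over replicates, in arbitrary units that differ between domains.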

[2] = target: AgBbc1
In short: as §1

[3] = target: AgBem1-D1
In short: as §1

[4] = target: AgBzz1-D1
In short: as §1

[5] = target: AgBzz1-D2
In short: as §1

[6] = target: AgCyk3
In short: as §1

[7] = target: AgFus1
In short: as §1

[8] = target: AgHof1
In short: as §1

[9] = target: AgHse1
In short: as §1

[10] = target: AgLsb1
In short: as §1

[11] = target: AgLsb4
In short: as §1

[12] = target: AgMyo5
In short: as §1

[13] = target: AgNbp2
In short: as §1

[14] = target: AgRvs167
In short: as §1

[15] = target: AgSho1
In short: as §1

[16] = target: AgSla1-D1-D2
In short: as §1

[17] = target: AgSla1-D3
In short: as §1

[18] = target: CaAbp1-D1
In short: as §1

[19] = target: CaAbp1-D2
In short: as §1

[20] = target: CaBbc1
In short: as §1

[21] = target: CaBem1-D1
In short: as §1

[22] = target: CaBzz1-D1
In short: as §1

[23] = target: CaBzz1-D2
In short: as §1

[24] = target: CaCyk3
In short: as §1

[25] = target: CaFus1
In short: as §1

[26] = target: CaHof1
In short: as §1

[27] = target: CaHse1
In short: as §1

[28] = target: CaLsb1
In short: as §1

[29] = target: CaLsb4
In short: as §1

[30] = target: CaMyo5
In short: as §1

[31] = target: CaNbp2
In short: as §1

[32] = target: CaRvs167
In short: as §1

[33] = target: CaRvs167-3
In short: as §1

[34] = target: CaSho1
In short: as §1

[35] = target: CaSla1-D1-D2
In short: as §1

[36] = target: CaSla1-D3
In short: as §1

[37] = target: ScAbp1
In short: as §1

[38] = target: ScBbc1
In short: as §1

[39] = target: ScBem1-D1
In short: as §1

[40] = target: ScBzz1-D1
In short: as §1

[41] = target: ScBzz1-D2
In short: as §1

[42] = target: ScCyk3
In short: as §1

[43] = target: ScFus1
In short: as §1

[44] = target: ScHof1
In short: as §1

[45] = target: ScHse1
In short: as §1

[46] = target: ScLsb1
In short: as §1

[47] = target: ScLsb2
In short: as §1

[48] = target: ScLsb3
In short: as §1

[49] = target: ScLsb4
In short: as §1

[50] = target: ScMyo3
In short: as §1

[51] = target: ScMyo5
In short: as §1

[52] = target: ScNbp2
In short: as §1

[53] = target: ScPex13
In short: as §1

[54] = target: ScRvs167
In short: as §1

[55] = target: ScSho1
In short: as §1

[56] = target: ScSla1-D1-D2
In short: as §1

[57] = target: ScSla1-D3
In short: as §1

[58] = target: SpAbp1-D1
In short: as §1

[59] = target: SpBbc1
In short: as §1

[60] = target: SpBzz1-D1
In short: as §1

[61] = target: SpBzz1-D2
In short: as §1

[62] = target: SpCyk3
In short: as §1

[63] = target: SpHof1
In short: as §1

[64] = target: SpHof1-2
In short: as §1

[65] = target: SpHof1-3
In short: as §1

[66] = target: SpHse1
In short: as §1

[67] = target: SpLsb1
In short: as §1

[68] = target: SpLsb4
In short: as §1

[69] = target: SpMyo1
In short: as §1

[70] = target: SpNbp2
In short: as §1

[71] = target: SpPex13
In short: as §1

[72] = target: SpRvs167
In short: as §1

[73] = target: SpSla1-D1-D2
In short: as §1

[74] = target: SpSla1-D3
In short: as §1

B1: unnamed (peptide)
chain: LKPPIGRPPKFPKSP
SPOT peptide array binding signal intensity [1]: 926
SPOT peptide array binding signal intensity [2]: 160
SPOT peptide array binding signal intensity [3]: 27
SPOT peptide array binding signal intensity [4]: 57
SPOT peptide array binding signal intensity [5]: 4
SPOT peptide array binding signal intensity [6]: ≤ 0
SPOT peptide array binding signal intensity [7]: ≤ 0
SPOT peptide array binding signal intensity [8]: 300
SPOT peptide array binding signal intensity [9]: ≤ 0
SPOT peptide array binding signal intensity [10]: ≤ 0
SPOT peptide array binding signal intensity [11]: ≤ 0
SPOT peptide array binding signal intensity [12]: 1220
SPOT peptide array binding signal intensity [13]: ≤ 0
SPOT peptide array binding signal intensity [14]: 0.583
SPOT peptide array binding signal intensity [15]: ≤ 0
SPOT peptide array binding signal intensity [16]: 21.5
SPOT peptide array binding signal intensity [17]: ≤ 0
SPOT peptide array binding signal intensity [18]: 1440
SPOT peptide array binding signal intensity [19]: 2140
SPOT peptide array binding signal intensity [20]: 1150
SPOT peptide array binding signal intensity [21]: 98
SPOT peptide array binding signal intensity [22]: 239
SPOT peptide array binding signal intensity [23]: 165
SPOT peptide array binding signal intensity [24]: 16.5
SPOT peptide array binding signal intensity [25]: 49
SPOT peptide array binding signal intensity [26]: ≤ 0
SPOT peptide array binding signal intensity [27]: 1.5
SPOT peptide array binding signal intensity [28]: ≤ 0
SPOT peptide array binding signal intensity [29]: 2
SPOT peptide array binding signal intensity [30]: 45.5
SPOT peptide array binding signal intensity [31]: ≤ 0
SPOT peptide array binding signal intensity [32]: 0.917
SPOT peptide array binding signal intensity [33]: 3.12
SPOT peptide array binding signal intensity [34]: ≤ 0
SPOT peptide array binding signal intensity [35]: 908
SPOT peptide array binding signal intensity [36]: 3.25
SPOT peptide array binding signal intensity [37]: 887
SPOT peptide array binding signal intensity [38]: 7
SPOT peptide array binding signal intensity [39]: ≤ 0
SPOT peptide array binding signal intensity [40]: ≤ 0
SPOT peptide array binding signal intensity [41]: ≤ 0
SPOT peptide array binding signal intensity [42]: 0.25
SPOT peptide array binding signal intensity [43]: ≤ 0
SPOT peptide array binding signal intensity [44]: ≤ 0
SPOT peptide array binding signal intensity [45]: 19.8
SPOT peptide array binding signal intensity [46]: 1.5
SPOT peptide array binding signal intensity [47]: ≤ 0
SPOT peptide array binding signal intensity [48]: 64.8
SPOT peptide array binding signal intensity [49]: ≤ 0
SPOT peptide array binding signal intensity [50]: 1390
SPOT peptide array binding signal intensity [51]: 682
SPOT peptide array binding signal intensity [52]: ≤ 0
SPOT peptide array binding signal intensity [53]: ≤ 0
SPOT peptide array binding signal intensity [54]: ≤ 0
SPOT peptide array binding signal intensity [55]: 4.5
SPOT peptide array binding signal intensity [56]: 88.5
SPOT peptide array binding signal intensity [57]: 13.6
SPOT peptide array binding signal intensity [58]: 455
SPOT peptide array binding signal intensity [59]: 7.25
SPOT peptide array binding signal intensity [60]: 894
SPOT peptide array binding signal intensity [61]: ≤ 0
SPOT peptide array binding signal intensity [62]: ≤ 0
SPOT peptide array binding signal intensity [63]: 1.38
SPOT peptide array binding signal intensity [64]: ≤ 0
SPOT peptide array binding signal intensity [65]: 88.2
SPOT peptide array binding signal intensity [66]: 11.5
SPOT peptide array binding signal intensity [67]: 3.75
SPOT peptide array binding signal intensity [68]: 29.5
SPOT peptide array binding signal intensity [69]: 1430
SPOT peptide array binding signal intensity [70]: ≤ 0
SPOT peptide array binding signal intensity [71]: ≤ 0
SPOT peptide array binding signal intensity [72]: 1.33
SPOT peptide array binding signal intensity [73]: ≤ 0
SPOT peptide array binding signal intensity [74]: 2.5

B2: unnamed (peptide)
chain: MTKTPETSPPKRPMG
SPOT peptide array binding signal intensity [1]: ≤ 0
SPOT peptide array binding signal intensity [2]: 5.25
SPOT peptide array binding signal intensity [3]: 66.5
SPOT peptide array binding signal intensity [4]: 22
SPOT peptide array binding signal intensity [5]: 11.5
SPOT peptide array binding signal intensity [6]: ≤ 0
SPOT peptide array binding signal intensity [7]: ≤ 0
SPOT peptide array binding signal intensity [8]: 7.25
SPOT peptide array binding signal intensity [9]: ≤ 0
SPOT peptide array binding signal intensity [10]: 1
SPOT peptide array binding signal intensity [11]: 2
SPOT peptide array binding signal intensity [12]: 946
SPOT peptide array binding signal intensity [13]: 25
SPOT peptide array binding signal intensity [14]: 3.83
SPOT peptide array binding signal intensity [15]: ≤ 0
SPOT peptide array binding signal intensity [16]: 1
SPOT peptide array binding signal intensity [17]: ≤ 0
SPOT peptide array binding signal intensity [18]: 36
SPOT peptide array binding signal intensity [19]: 24
SPOT peptide array binding signal intensity [20]: 180
SPOT peptide array binding signal intensity [21]: 17
SPOT peptide array binding signal intensity [22]: 30
SPOT peptide array binding signal intensity [23]: 21
SPOT peptide array binding signal intensity [24]: 7.5
SPOT peptide array binding signal intensity [25]: 55.5
SPOT peptide array binding signal intensity [26]: 2
SPOT peptide array binding signal intensity [27]: 1.25
SPOT peptide array binding signal intensity [28]: 0.5
SPOT peptide array binding signal intensity [29]: 77
SPOT peptide array binding signal intensity [30]: 87.2
